Consider 108 compounds from PubChem BioAssay AID463229 (Broad Institute, 2010).

Among all 2,300 compounds or so, about 2,100 (91%) were called active.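 The calls were made as follows: active = compounds raising the signal whose fitted half-maximal concentration is at or below their top tested dose (cut at about 25 µM in these data); inconclusive = flat fit at 30 to 70% activity, or a poor fit; inactive = the rest.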 The set was probably picked from earlier hits. These entries were drawn from the full list. Results with a measured potency or affinity are listed apart.

This test is described as follows: ATP level change in INS-1E without cytokines, dose response, counter-screen for beta-cell apoptosis protection project, INS-1E rat cells, ATP luminescence, cherry pick (AID 463229). Conditions: INS-1E rat beta cells, no cytokines, CellTiter-Glo ATP, 48 h; series mostly up to 26 µM.
On to `N#Cc1ccc(-c2csc(NNC(=O)c3ccccc3)n2)cc1`, for which the outcome was inactive.
As for `CCn1c(=O)c(C(=O)Nc2ccccn2)c(O)c2ccccc21`, the entry is “inactive”; as for `COc1ccc(CN2CCN(CCSc3ccc(C)cc3)CC2)c(OC)c1OC`, “inactive”; as for `CCOC(=O)C1(Cc2cccc(Cl)c2)CCCN(C(=O)c2ccc(COC)s2)C1` (stereo not drawn), “inactive”.
For the compound `CN(C)CCCNc1cc(C(C)(C)C)nc2c(-c3ccccc3)cnn12`, the compound was classed as inactive.
As for `Cc1ccc2c(c1)Sc1c(ccc3ccccc13)N2`, the entry is “inactive”.
Regarding `COc1ccc(C(=O)c2c(C)c3ccccc3n2CC(O)CNC(C)C)cc1` (stereo not drawn), the compound was classed as inactive.
`COc1ccc(S(=O)(=O)Nc2ccc(O)c3ccccc23)cc1`: the result was inactive.
For the compound `CN(Cc1ccccc1)C(=O)c1nc2ccccn2c1CN1CCCC1c1nccs1` (stereo not drawn), the call was inactive.
For the compound `CCn1c(=O)c([N+](=O)[O-])c(N2CCN(Cc3ccc4c(c3)OCO4)CC2)c2ccccc21`, the compound was called inactive.
For `O=C(C(Sc1ccccc1)c1ccccc1)N1CCN(c2ccccc2F)CC1` (stereo not drawn), the result was inactive.
Turning to `COc1ccc(N2CC(C(=O)N3CCN(c4ccccc4F)CC3)CC2=O)cc1` (stereo not drawn), the outcome was inactive.
Consider `Cc1occc1C(=O)N1CCCC(N2CCN(c3cccc(C(F)(F)F)c3)CC2)C1` (stereo not drawn), for which the result was inactive.
In the case of `CC#CC[N+](C)(C)CCCCCCCC`, the call was inactive.
With `OCCN1CCN(C2Cc3cc(Cl)ccc3Sc3ccc(Cl)cc32)CC1` (stereo not drawn) (tested in a mixture with another compound), the outcome was inactive.
As to `O=[N+]([O-])c1cccc(/C=N/n2cnnc2)c1`, the call was inactive.
As to `CC(C)NC(=S)NC(c1ccccc1)(c1ccccc1)c1ccccc1`, the compound was called inactive.
Consider `CC1CCN(C(=O)CCNS(=O)(=O)c2ccc(Br)cc2)CC1`, for which the compound was called inactive.
Turning to `COc1ccc(Br)cc1CN(C)CC(=O)NCc1ccc(F)cc1`, the outcome was inactive.
On to `Cc1nn(-c2ccccc2)c(C)c1NC(=O)COc1ccc(Br)cc1Cl`, for which the call was inactive.
For `CCSC1=NCCN1C(=O)C(C)(C)Oc1ccc(Cl)cc1`, the outcome was inactive.
As for `Cc1cccc(C)c1NC(=O)CNC(=O)c1c(C)nn(C)c1Cl`, the entry is “inactive”; as for `Cc1cccc(NC(=S)Nc2ccc3cn[nH]c3c2)c1`, “inactive”; as for `NC(=S)N/N=C/c1c(O)ccc2ccccc12`, “inactive”.
As for `Cc1ccc(O)c(/C=N/NC(=O)c2[nH]ncc2Br)c1`, the entry is “inactive”; as for `COc1ccc(N(C)S(=O)(=O)c2cccc(C(=O)Nc3nc(C)c(C(C)=O)s3)c2)cc1`, “inactive”; as for `O=C(c1ccco1)c1coc2c1cc(O)c1ccccc12`, “inactive”.
Turning to `Cc1ccc2c(C)nc(Nc3nc(CSc4nc5ccccc5[nH]4)cc(=O)[nH]3)nc2c1`, the outcome was inactive.
For `Cc1ccc(C(=O)N/C(=C\c2ccc(-c3ccccc3[N+](=O)[O-])o2)C(=O)NCCCN2CCOCC2)cc1`, the compound was called inactive.
As for `C=CCN1C(=O)N/C(=C/c2ccc(N3CCOCC3)o2)C1=O`, the entry is “inactive”.
For `C[C@H](CO)N1C[C@H](C)[C@@H](CN(C)C(=O)NC2CCCCC2)Oc2c(NC(=O)Nc3ccc(C(F)(F)F)cc3)cccc2C1=O`, the call was inactive.
`COc1ccc(S(=O)(=O)N2CCNCC2)cc1OC`: the result was inactive.
Next, `CCOC(=O)C(NCCc1ccc(F)cc1)(NC(=O)CC)C(F)(F)F` (stereo not drawn): “inactive”.
As to `Cc1cc(C)cc(OCCCn2ccnc2)c1`, the compound was classed as inactive.
Regarding `O=c1[nH]c(NCCCO)nc2c1C1(CCCC1)Cc1ccccc1-2`, the compound was called inactive.
Regarding `Nc1ccc(Nc2ccc([N+](=O)[O-])cc2[N+](=O)[O-])cc1`, the compound was called inactive.
For `COc1ccccc1NCC(=O)N/N=C/c1c(O)ccc2ccccc12`, the result was inactive.
In the case of `C/C(N)=C(/C#N)C(=O)COC(=O)c1cc(-c2ccc(C)cc2)nc2ccccc12`, the call was inactive.
`COc1ccc(C2=Nn3c(nnc3-c3ccccc3Cl)SC2)cc1OC1CCCC1`: the call was inactive.
Next, `CCn1c(SCC(=O)Nc2ccc(OC)cc2)nc2nc3c(cc2c1=O)CCCC3`: “inactive”; `Cc1cccnc1CCNCc1c(C(=O)N2C[C@@H](C)O[C@@H](C)C2)nc2ccc(Cl)cn12`: “inactive”.
As for `Cc1ccccc1Oc1nc(-c2ccccn2)nc2ccccc12`, the entry is “inactive”; as for `COc1cc2c(cc1OC)C(NC(=O)C(F)(F)F)CNC2=O` (stereo not drawn), “inactive”.
`Cc1cccc(C2(c3cccc(C)c3)OC(=O)c3ccccc32)c1`: the call was inactive.
Next, `O=C(CN1C(=O)c2ccccc2S1(=O)=O)c1ccc(F)cc1`: “inactive”; `O=c1c2c3c(sc2n(CCN2CCCCC2)c(=O)n1Cc1ccco1)CCCCC3`: “inactive”.
Next, `CCCCn1cnc2c(c(-c3ccccc3)c(-c3ccccc3)n2Cc2ccco2)c1=N`: “inactive”.
Take `Cc1cc(C(=O)c2ccc3ccccc3c2)c(C)o1`: the compound was classed as inactive.
In the case of `C=CCc1c(C)nc(C)nc1N/N=C/c1ccc(N(C)C)cc1`, the compound was classed as inactive.
Next, `Cc1cc(N2CCOCC2)nc(N)n1`: “inactive”; `COc1ccccc1NCC(=O)N1CCN(S(=O)(=O)c2ccccc2)CC1`: “inactive”; `Cc1ccc(NC(=O)C(C)Sc2nnc(C)n2C2CC2)cc1S(=O)(=O)N1CCOCC1` (stereo not drawn): “inactive”.
`CNc1nc(N)c([N+](=O)[O-])c(Nc2cccc(F)c2)n1`: the result was inactive.
As for `Cc1cccc(CNc2ccc(S(=O)(=O)N3CCCCC3)cc2)c1`, the compound was called inactive.
`O=C(N/N=C/c1cccnc1)c1ccccc1NS(=O)(=O)c1cccs1`: the result was inactive.
Regarding `O=C(c1cccc(Cl)c1)c1nn(-c2ccccc2)c(=O)cc1C(F)(F)F`, the result was inactive.
On to `O=[N+]([O-])/C=C/c1cn(Cc2ccc(F)cc2)c2ccccc12`, for which the compound was called inactive.
For the compound `Cc1csc2nc(NC(=O)c3ccccc3)sc(=O)c12`, the compound was called inactive.
Turning to `CCOc1ccc(N(C)S(=O)(=O)c2ccc(C)c(C(=O)OCC(=O)c3c[nH]c4ccccc34)c2)cc1`, the compound was classed as inactive.
Next, `Cc1cc(C)c(OCC(O)CNC(C)(C)C)c(C)c1` (stereo not drawn): “inactive”; `OC(CNC1CCCCC1)COCCOc1ccc(Br)cc1` (stereo not drawn): “inactive”; `CC(C)(C)OC(=O)N1CCC(CNC(=O)c2cccs2)CC1`: “inactive”.
As to `COc1ccc(-c2ccnc(SCC(=O)N3CCN(c4ccccc4)CC3)n2)cc1`, the call was inactive.
Next, `O=C(NCc1nc2ccccc2[nH]1)C1=C[C@@H](C2CCCCC2)C[C@@H](OCc2ccc(CO)cc2)O1`: “inactive”; `CCOC(=O)C1=C(CCc2ccccc2)NC(=O)NC1c1ccc2ccccc2c1` (stereo not drawn): “inactive”.
On to `CCCOC(=O)/C(C(N)=NCc1ccccc1)=C(\O)OCCC`, for which the compound was classed as inactive.
Next, `c1cc(-c2noc(CC3CCCCC3)n2)ccn1`: “inactive”; `COc1ccccc1/C=N/OCc1cc(C(C)=O)ccc1OC`: “inactive”.
Turning to `NC(=O)c1ccccc1OC1CCC1`, the compound was classed as inactive.
On to `CCCC(=O)N(CCN(C(=O)CCC)c1ccccc1)c1ccccc1`, for which the call was inactive.
Next, `CN(C)c1ccc(/C=C(\C#N)C(=O)OCC(=O)N(C)C2CCS(=O)(=O)C2)cc1` (stereo not drawn): “inactive”.
Regarding `COc1ccc(/C=C/C(=O)c2ccncc2)c2ccccc12`, the outcome was inactive.
On to `COc1cc(CNCCO)cc(Cl)c1OCc1ccc(Cl)cc1Cl`, for which the compound was called inactive.
Regarding `Cc1ccc(NC(=O)NCC2CCN(Cc3cccc(Cl)c3)CC2)cc1Cl`, the result was inactive.
As to `CCc1ccc(-n2c(C)cc(/C=N/NC(=O)c3ccncc3)c2C)cc1`, the outcome was inactive.
On to `Cc1cc(C)nc(-n2nc(C)cc2Nc2ccccc2)n1`, for which the call was inactive.
On to `CC1=CC(C)(C)N(C(=O)CSc2nnc(-c3ccc(C)cc3)o2)c2ccc(C)cc21`, for which the outcome was inactive.
With `CCOC(=O)C(=Cc1ccc(Br)cc1)C(=O)OCC`, the call was inactive.
With `O=[N+]([O-])c1ccc(N2CCN(CCOc3nonc3-c3ccccc3)CC2)c(Cl)c1`, the compound was classed as inactive.
Take `Cc1ccccc1OC1C(=O)N(Cc2ccc3c(c2)OCO3)C1c1sccc1C` (stereo not drawn): the compound was called inactive.
For `CC(Sc1nnc2c(n1)[nH]c1ccccc12)C(=O)N(C)C1CCCCC1` (stereo not drawn), the call was inactive.
`CCCC1(c2ccccc2)NC(=O)N(CC(=O)Nc2cc(C)ccc2OC)C1=O` (stereo not drawn): the compound was classed as inactive.
Consider `O=[N+]([O-])c1ccc(-n2cnc3ccccc32)c([N+](=O)[O-])c1`, for which the call was inactive.
As for `CCS(=O)(=O)c1ncc(Cl)c(C(=O)Nc2ccccc2OC)n1`, the entry is “inactive”; as for `Cc1ccc(OCc2cc(C(=O)N(C)Cc3cc(C4CC4)n[nH]3)no2)cc1C`, “inactive”.
Take `COCCCNC(=S)N/N=C/c1cccc(OC)c1O`: the compound was classed as inactive.
For the compound `O=C(Nc1ccc(F)cc1F)N1CCCN(CCOc2ccccc2)CC1`, the result was inactive.
`CC(=O)Nc1ccc(S(=O)(=O)N2c3ccccc3NC(=O)CC2C)c(Cl)c1` (stereo not drawn): the compound was classed as inactive.
In the case of `Cc1cccc(NC(=O)Cn2c(/C=C/c3ccccc3)nc3ccccc32)c1`, the compound was classed as inactive.
As for `O=C(Oc1cccc2cccnc12)c1cccc(N2C(=O)C3C4CCC(C4)C3C2=O)c1` (stereo not drawn), the entry is “inactive”.
As for `O=c1c(Cl)c(Cl)cnn1Cc1ccc(F)cc1`, the compound was classed as inactive.
Consider `O=C(Cn1ncc(Cl)c(Cl)c1=O)c1ccc2c(c1)OCCO2`, for which the compound was classed as inactive.
For the compound `Cc1ccc2ccc3ccc(C)nc3c2n1`, the compound was classed as inactive.
Regarding `CCOCCCNC(=O)c1c[nH]c2cc(OC)ccc2c1=O`, the outcome was inactive.
On to `COc1ccc(C(=O)CSc2n[nH]c(=O)n2Cc2ccco2)cc1`, for which the compound was called inactive.
As for `CCOc1ccc(OCC)c(S(=O)(=O)NCCOC23CC4CC(CC(C4)C2)C3)c1`, the entry is “inactive”; as for `C=CCN(CC=C)CC(O)Cn1c2ccccc2c2ccccc21` (stereo not drawn), “inactive”; as for `O=C(NCc1ccccn1)c1cc(-c2ccc(Cl)cc2)oc1C(F)(F)F`, “inactive”.
As for `CCN(CC(=O)Nc1ccc(NC(C)=O)cc1)C(=O)CCCOc1ccc(C(C)(C)C)cc1`, the entry is “inactive”; as for `CC(=O)Oc1ccc(N(C(C)=O)S(=O)(=O)c2cccs2)c2ccccc12`, “inactive”; as for `Cc1ccc(O)c(CNc2cccc3cccnc23)c1`, “inactive”.
In the case of `Cc1nc(C(F)(F)F)c(C(=O)N/N=C(\N)c2ccccn2)s1`, the compound was classed as inactive.
For the compound `COc1ccc(/C=C/C(=O)NC(=S)Nc2ccccc2C(=O)NC2CCCCC2)cc1`, the call was inactive.
With `O=C1CSC(c2ccccc2F)N1` (stereo not drawn), the outcome was inactive.
On to `CC(=O)c1c(C)[nH]c(C(=O)CN2CCN(S(=O)(=O)c3ccccc3)CC2)c1C`, for which the compound was classed as inactive.
Turning to `CCOc1ccc(-n2c(=O)[nH]cc(C(=O)Nc3ccc(OC)c(OC)c3)c2=O)cc1`, the compound was classed as inactive.
As to `CCCOc1ccc(C(=O)C(CN2CCOCC2)c2ccccc2)cc1` (stereo not drawn), the compound was classed as inactive.
`CC(NC(=O)C1CCC(C(=O)NC(C)c2ccccc2)CC1)c1ccccc1` (stereo not drawn): the result was inactive.
